PubChem BioAssay AID1508608 (The Scripps Research Institute Molecular Screening Center, 2020)
In all, about 2,300 compounds went through this assay and about 20 (0.9%) were called active. The sample holds actives, similar compounds and a random draw of the others, so the mix is not that of the screen.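 How the source made its calls: active means mean activation across replicates above 26.72%, the hit cutoff set for this confirmation screen; inactive means the rest.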

target: G-protein coupled receptor 151 (Homo sapiens) (UniProt Q8TDV0); experiment: GPR151 agonism via beta-arrestin recruitment – cell-based, PathHunter beta-arrestin, luminescence, set 2, confirmation (AID 1508608); details: GPR151 PathHunter beta-arrestin cells, 90 min, at 11.2 µM, hits give high values, 100% = signal from added EA reagent;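 further: 0% = plate median of compound wells and 100% = EA reagent high control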
Sequence (Q8TDV0 whole entry, looked up): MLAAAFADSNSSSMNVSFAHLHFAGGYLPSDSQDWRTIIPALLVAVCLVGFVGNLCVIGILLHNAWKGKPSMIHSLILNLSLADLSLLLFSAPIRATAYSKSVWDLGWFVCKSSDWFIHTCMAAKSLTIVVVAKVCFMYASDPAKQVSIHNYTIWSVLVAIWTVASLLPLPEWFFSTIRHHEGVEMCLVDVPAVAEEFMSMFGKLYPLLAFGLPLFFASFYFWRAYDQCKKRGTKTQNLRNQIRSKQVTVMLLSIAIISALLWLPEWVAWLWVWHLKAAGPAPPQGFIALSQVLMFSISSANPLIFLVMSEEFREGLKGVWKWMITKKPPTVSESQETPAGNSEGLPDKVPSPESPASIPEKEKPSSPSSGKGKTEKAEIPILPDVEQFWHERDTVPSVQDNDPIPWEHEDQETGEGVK

SMILES | activation
O=C(O)c1ccc(Sc2ccc(Br)cc2)c([N+](=O)[O-])c1 | -1.52% (inactive)
COc1ccc(CC2(C)OC(c3ccc(C)c([N+](=O)[O-])c3)=NN2C(C)=O)cc1 (configuration not stated) | -3.14% (inactive)
Cc1cccc(N(CCCN2C(=O)c3cccc4cccc(c34)C2=O)C(=O)c2cccs2)c1 | 2.61% (inactive)
Cc1ccc(C2=N/C(=C\c3cccc(C(F)(F)F)c3)C(=O)O2)cc1[N+](=O)[O-] | 3.7% (inactive)
COc1ccc(C(=O)NCC2CCCN2S(=O)(=O)c2cccs2)cc1OC (configuration not stated) | -1.78% (inactive)
Cc1ccc([N+](=O)[O-])cc1NC(=O)C1C2/C=C\CCCCC21 (configuration not stated) | 0.67% (inactive)
CCCCc1ccc(C2=N/C(=C\c3ccc(F)cc3)C(=O)N2c2ccc(Cl)cc2C)cc1 | -6.96% (inactive)
Cc1cccc(NCC(=O)N/N=C/c2ccccc2O)c1 | -1.08% (inactive)
COc1cccc(CC(=O)NCC2CC(Cc3ccc(F)cc3)=NO2)c1 (configuration not stated) | -4.37% (inactive)
CCOc1ccc(NC(=O)CN2CCN(CC(=O)Nc3ccc(N(C)C)cc3)CC2)cc1 | -2.91% (inactive)
CCn1c(=S)sc2c(=O)[nH]c(C)nc21 | -7.13% (inactive)
O=C(Nc1ccc(F)cc1)N1CCN(c2ccc3nnc(-c4ccc(F)cc4)n3n2)CC1 | -0.4% (inactive)
COc1ccc(C)cc1NC(=O)c1sc2ncn(CC(=O)Nc3ccc(C)c(Cl)c3)c(=O)c2c1C | -0.16% (inactive)
CC(=O)Oc1ccccc1N1C(=O)c2cccc([N+](=O)[O-])c2C1=O | 28.3% (active)
COC(=O)c1c(NC(=O)COc2cccc(C(F)(F)F)c2)sc2c1CCCC2 | -0.94% (inactive)
Cc1ccc(-c2nnc(SCC(=O)NCc3ccccc3Cl)nc2-c2ccc(C)cc2)cc1 | -2.15% (inactive)
Cc1ccc(-n2ncc3c(=O)n(CC(=O)Nc4cccc(Cl)c4)cnc32)cc1C | -0.5% (inactive)
CC(C(=O)O)n1ncn2cccc2c1=O (configuration not stated) | 0.45% (inactive)
CCC(C)NC(=O)c1cc2c(=O)oc3ccccc3c2s1 (configuration not stated) | 1.06% (inactive)

SMILES | activation
COc1cccc(NC2c3ccccc3C(=O)N2c2cccnc2)c1 (configuration not stated) | 0.11% (inactive)
Cc1ccc(S(=O)(=O)c2cc3cc([N+](=O)[O-])ccc3oc2=O)cc1C | -3.29% (inactive)
CC1CCCCC1NS(=O)(=O)c1ccc2c(c1)CCN2C(=O)C1CC1 (configuration not stated) | -8.17% (inactive)
CC1CCCN(C(=O)C(=O)N2CCCC(C)C2)C1 (configuration not stated) | 3.28% (inactive)
O=C(NCCCN1CCCC1)C(=O)Nc1ccc2nc3n(c(=O)c2c1)CCCCC3 | -2.06% (inactive)
CC(C)CCN1C(=O)C(C)(C)COc2cc(NC(=O)c3ccc4c(c3)OCO4)ccc21 | -3.7% (inactive)
CC1=NN(c2ccccc2)C(=O)/C1=C\c1ccc([N+](=O)[O-])cc1 | -3.53% (inactive)
CC[n+]1c(/C=C2\Sc3ccc(C)cc3N2CCO)ccc2ccccc21 | 31.2% (active)
C=C(CC(NP(=O)(OCC)OCC)(C(=O)OC)C(F)(F)F)c1ccccc1 (configuration not stated) | 1.36% (inactive)
CCN(CC)CCNC1=CC(=O)OC12CCCCC2 | -1.78% (inactive)
CC1C(=O)Nc2ccc(S(=O)(=O)Nc3ccc(F)c(Cl)c3)cc2NC1=O (configuration not stated) | 4.91% (inactive)
CCOC(=O)CCN(Cc1ccccc1F)S(=O)(=O)c1ccc([N+](=O)[O-])cc1 | -3.3% (inactive)
CCCc1c(C)nc2c(C(=O)NCc3ccc(F)cc3)c[nH]n2c1=O | 4.27% (inactive)
Cc1sc2c(c1C)c(=O)n(CCc1ccccc1)c(=O)n2CC(N)=O | -0.97% (inactive)
Cn1ncc2c(NCCc3ccc(Cl)cc3Cl)ncnc21 | 27.9% (active)
O=C(NCCCN1CCOCC1)/C(=C/c1ccc(-c2cccc(C(F)(F)F)c2)o1)NC(=O)c1ccc(Cl)cc1 | 23.3% (inactive)
COC(=O)c1cc(Nc2ncnc3c2cnn3-c2ccc(Cl)cc2)cc(C(=O)OC)c1 | 5.3% (inactive)
O=[N+]([O-])c1ccc2nc(SCc3ccc(I)cc3)sc2c1 | 3.08% (inactive)
Nc1ccccc1-c1nnn(CC(=O)Nc2ccc(Cl)cc2)n1 | -3.19% (inactive)

SMILES | activation
COc1ccc(-c2nc(Nc3ccc(C)c(Cl)c3)c3ccccc3n2)cc1OC | 12.1% (inactive)
CCN(CC)S(=O)(=O)c1ccc(-c2csc(=Nc3ccccc3OC)n2CC)cc1 | 28.4% (active)
COc1cc(NC(=O)c2nn3c(C(F)(F)F)cc(-c4ccco4)nc3c2Cl)c(OC)cc1Cl | -0.24% (inactive)
O=C(Nc1cc(Cl)ccc1Cl)c1ccccc1O | 26.9% (active)
CNS(=O)(=O)c1cc(-c2nnc(NCc3nc4ccccc4[nH]3)c3ccccc23)ccc1C | 0.28% (inactive)
O=C(Cn1ncc2c(=O)oc3ccccc3c21)Nc1nc2ccccc2s1 | -0.55% (inactive)
Cc1ccc(NC(=O)c2ccccc2F)c(Br)c1 | -2.79% (inactive)
CC(=O)c1c(C)[nH]c(C(=O)N2CCCC(C)C2)c1C (configuration not stated) | -1.56% (inactive)
COC(=O)C1=C(C)NC(=O)NC1c1cc(OC)ccc1OC (configuration not stated) | 0.35% (inactive)
N#Cc1c(-c2ccccc2)cc(-c2cccs2)nc1SC1CCCCC1O (configuration not stated) | 4.8% (inactive)
Cc1cc(Nc2ccc(N3CCOCC3)cc2)nc(Nc2ccc(-n3ccnc3)cc2)n1 | 17.5% (inactive)
CCOc1ccc(-c2cc(C(=O)N/N=C/c3ccc(O)c(OCC)c3)[nH]n2)cc1 | -0.84% (inactive)
COc1ccc(CCNc2ncnc3c2oc2ccccc23)cc1OC | 44.3% (active)
COc1ccc(CCNC(=O)/C=C\C(=O)O)cc1OC | 1.57% (inactive)
O=C(Nc1nc2c(s1)-c1cccc3cccc-2c13)C1CC1 | -2.94% (inactive)
O=C1OC(c2ccc(Br)cc2)=N/C1=C\c1ccc(Br)cc1 | 0.61% (inactive)
CCc1ccc(C2=CC(c3ccc(OC)c(OC)c3)n3ncnc3N2)cc1 (configuration not stated) | 0.38% (inactive)
O=C1CSc2ccc(C(=O)N3CCc4ccccc4C3)cc2N1 | -0.36% (inactive)
CC(=O)Nc1ccc(NC(=O)c2sc3ccccc3c2Cl)cc1 | 1% (inactive)
